Reference: PubChem BioAssay (EPA / NIEHS)
“And” between values parts separate entries of the source, which are not always exact repeats. Identical values can stand only once. Records with an inconclusive call do not appear. Some structures have more than one record in an assay (separate samples or runs), and their calls can disagree. The source made the active and inactive calls. Rule for the calls, unless noted: active = hit-call score of the fitted dose curve at least 0.9, where 1 is the maximum; inconclusive = response in the unintended direction; inactive = score below 0.9.

What was measured:
[1] = target: Retinoic acid receptor RXR-alpha (Homo sapiens) (UniProt P19793); experiment: OT_NURR1_NURR1RXRa_1440: Odyssey Thera (OT) 24-hour HEK293T Protein Complementation Assay for Nurr1/retinoid X receptor (RXR) (AID 2283386)
Method in brief: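 Cell-based binding reporter: HEK293T cells, 24 h exposure, fluorescence-detected fragment complementation, DMSO as baseline.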

[2] = target: Peroxisome proliferator-activated receptor gamma (Homo sapiens) (UniProt P37231); experiment: OT_PPARg_PPARgSRC1_0480: Odyssey Thera (OT) 8-hour Protein-Complementation Assay for Peroxisome Proliferator-activated Receptor Gamma / SRC-1 Co-activator (AID 2283387)
Method in brief: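 HEK293T transiently transfected with PPARg and SRC-1 fused to Venus YFP fragments, compounds 8 h at 37C. Fixed, Draq5-stained cells imaged; nuclear/cytoplasmic 488 nm fluorescence ratio over at least 350 cells per image; gain fitted versus DMSO.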

[3] = target: Peroxisome proliferator-activated receptor gamma (Homo sapiens) (UniProt P37231); experiment: OT_PPARg_PPARgSRC1_1440: Odyssey Thera (OT) 24-hour Protein-Complementation Assay for Peroxisome Proliferator-activated Receptor Gamma/ SRC-1 Co-activator (AID 2283388)
Method in brief: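 HEK293T transiently transfected with PPARg/SRC-1 split-Venus YFP fusions 48 h before dosing, then treated 24 h at 37C. Fixed cells imaged; nuclear/cytoplasmic 488 nm fluorescence ratio, gain of signal versus DMSO.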

[4] = CEETOX_H295R_OHPREG: CeeTox H295R High-throughput Steroidogenesis Assay for OH-Pregnenolone (OHPREG) (AID 2283434; active = hit-call score of the fitted dose curve at least 0.9, where 1 is the maximum; inactive = score below 0.9); settings: actives raise or lower the signal
Method in brief: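 Secreted 17alpha-hydroxypregnenolone measured by HPLC-MS/MS after liquid-liquid extraction. Human adrenal H295R cells received 48 h forskolin (10 uM) stimulation before 48 h chemical exposure at 0.1% final DMSO; MTT viability in same wells; bidirectional fit against DMSO.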

[5] = CEETOX_H295R_OHPROG: CeeTox H295R High-throughput Steroidogenesis Assay for OH-Progesterone (OHPROG) (AID 2283435; active = hit-call score of the fitted dose curve at least 0.9, where 1 is the maximum; inactive = score below 0.9;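 for AC50: 17alpha-hydroxyprogesterone secreted into medium measured by HPLC-MS/MS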); settings: actives raise or lower the signal
Method in brief: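 Human adrenocortical H295R cells, passage 10 or lower, were treated with chemical for 48 h after forskolin priming, and hormone output in the medium was quantified by LC-MS/MS.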

[6] = CEETOX_H295R_ESTRADIOL: CeeTox H295R High-throughput Steroidogenesis Assay for Estradiol (AID 2283440; active = hit-call score of the fitted dose curve at least 0.9, where 1 is the maximum; inactive = score below 0.9;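 note: estradiol secreted into medium quantified by LC-MS/MS after dansyl derivatisation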); settings: actives raise or lower the signal
Method in brief: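 H295R cells pre-stimulated 48 h with 10 uM forskolin, then exposed 48 h to chemical in 0.1% DMSO. Medium estradiol quantified by MTBE extraction, dansyl derivatisation and HPLC-MS/MS; bidirectional fit versus DMSO; MTT viability required >/=70%.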

[7] = CEETOX_H295R_ESTRONE: CeeTox H295R High-throughput Steroidogenesis Assay for Estrone (AID 2283441; active = hit-call score of the fitted dose curve at least 0.9, where 1 is the maximum; inactive = score below 0.9;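 note: estrone secreted into medium measured by LC-MS/MS after dansyl derivatization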;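 for AC50: human adrenal H295R cells prestimulated with forskolin for two days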); settings: actives raise or lower the signal
Method in brief: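 Forskolin-stimulated H295R cells are treated 48 h with chemical, and estrone in the medium is measured by LC-MS/MS. Activity is fitted in both directions relative to DMSO controls, with chemicals diluted until MTT viability reaches at least 70%.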

[8] = CEETOX_H295R_11DCORT: CeeTox H295R High-throughput Steroidogenesis Assay for 11-Deoxycortisol (11DCORT) (AID 2283432; active = hit-call score of the fitted dose curve at least 0.9, where 1 is the maximum; inactive = score below 0.9;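 for AC50: 11-deoxycortisol secreted into the medium measured by LC-MS/MS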); settings: actives raise or lower the signal
Method in brief: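 H295R cells prestimulated 48 h with 10 uM forskolin, then exposed 48 h to chemical in 0.1% DMSO. 11-Deoxycortisol in medium quantified by HPLC-MS/MS after MTBE extraction; bidirectional fit versus DMSO. MTT viability read in same wells.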

[9] = CEETOX_H295R_ANDR: CeeTox H295R High-throughput Steroidogenesis Assay for Androstenedione (ANDR) (AID 2283436; active = hit-call score of the fitted dose curve at least 0.9, where 1 is the maximum; inactive = score below 0.9); settings: actives raise or lower the signal
Method in brief: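 Medium from 48 h chemical-treated H295R adrenal cells was extracted with MTBE and androstenedione measured by LC-MS/MS. Activity was fit in both directions relative to DMSO. Cytotoxic concentrations were re-tested after dilution until MTT viability reached ≥70%.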

[10] = CEETOX_H295R_DOC: CeeTox H295R High-throughput Steroidogenesis Assay for DOC (AID 2283439; active = hit-call score of the fitted dose curve at least 0.9, where 1 is the maximum; inactive = score below 0.9); settings: actives raise or lower the signal
Method in brief: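 H295R, fsk 10 uM ×48 h pre, cmpd ×48 h (0.1% DMSO). Media → MTBE extr. → LC-MS/MS, DOC. Bidirectional fit vs DMSO; MTT viability same wells, re-test diluted if <70%.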

Measured: AC50

Peroxisome proliferator-activated receptor gamma (Homo sapiens), sequence (P37231 whole entry, looked up, the tested form may be a part): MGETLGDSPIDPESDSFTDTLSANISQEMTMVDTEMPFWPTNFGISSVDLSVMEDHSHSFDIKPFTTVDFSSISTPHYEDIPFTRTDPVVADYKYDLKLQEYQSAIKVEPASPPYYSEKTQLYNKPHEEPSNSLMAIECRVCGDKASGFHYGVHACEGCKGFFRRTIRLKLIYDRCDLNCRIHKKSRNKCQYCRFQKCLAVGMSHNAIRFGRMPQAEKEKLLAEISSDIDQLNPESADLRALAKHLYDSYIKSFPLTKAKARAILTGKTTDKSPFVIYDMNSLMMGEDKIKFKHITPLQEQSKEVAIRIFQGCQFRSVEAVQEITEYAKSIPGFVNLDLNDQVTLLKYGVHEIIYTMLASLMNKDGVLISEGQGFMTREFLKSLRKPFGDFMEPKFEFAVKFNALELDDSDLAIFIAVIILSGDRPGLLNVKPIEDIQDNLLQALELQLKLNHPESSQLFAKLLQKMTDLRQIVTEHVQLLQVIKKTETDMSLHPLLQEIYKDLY
Retinoic acid receptor RXR-alpha (Homo sapiens), sequence (P19793 whole entry, looked up, the tested form may be a part): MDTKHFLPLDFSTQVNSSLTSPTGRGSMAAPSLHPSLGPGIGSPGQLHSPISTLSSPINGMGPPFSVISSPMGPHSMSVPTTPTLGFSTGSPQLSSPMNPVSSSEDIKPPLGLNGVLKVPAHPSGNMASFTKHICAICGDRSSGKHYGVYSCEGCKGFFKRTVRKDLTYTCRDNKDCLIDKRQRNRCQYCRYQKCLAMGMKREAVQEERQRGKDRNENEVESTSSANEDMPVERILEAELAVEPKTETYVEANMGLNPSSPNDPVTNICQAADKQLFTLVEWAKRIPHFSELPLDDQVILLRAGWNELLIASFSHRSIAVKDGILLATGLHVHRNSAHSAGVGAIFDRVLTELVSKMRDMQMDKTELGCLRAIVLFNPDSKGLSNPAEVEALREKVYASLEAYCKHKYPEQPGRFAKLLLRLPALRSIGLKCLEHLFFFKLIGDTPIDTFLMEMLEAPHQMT

ClC1=C(Cl)[C@]2(Cl)[C@@H]3[C@@H](Cl)[C@H]4O[C@H]4[C@@H]3C1(Cl)C2(Cl)Cl
active: [1] 86 µM
inactive: [1] | [2] | [3]

CCCCCCCCCc1ccc(O)cc1
inactive: [2] | [3]
active: [1] 79.1 µM and 85.9 µM

Cc1cc2c3c(c1)C(c1ccccc1)=N[C@@H](NC(=O)c1ccncc1)C(=O)N3CC2
active: [1] 33.6 µM | [2] 25 µM and 20.8 µM | [3] 37.4 µM | [4] 25.4 µM | [5] 25.6 µM
inactive: [1] | [3] | [6] | [7]

Oc1ccc(C(c2ccc(O)cc2)(C(F)(F)F)C(F)(F)F)cc1
inactive: [1] | [2] | [3]

Oc1c(Cl)c(Cl)c(Cl)c(Cl)c1Cl
inactive: [1] | [2] | [3]

O=C(NC(=O)c1cc(F)c(F)cc1Cl)Nc1cc(F)ccc1N1CCC(C(=O)O)CC1
inactive: [1] | [2] | [3]

CC(C)C(=O)OCC(C)(C)C(OC(=O)C(C)C)C(C)C (stereo not drawn)
inactive: [1] | [2] | [3]

C=CC(=O)NCNC(=O)C=C
inactive: [1] | [2] | [3]

CCC(=O)O[C@H]1CC[C@H]2[C@@H]3CCC4=CC(=O)CC[C@]4(C)[C@H]3CC[C@]12C
inactive: [1] | [2] | [3]
active: [1] 73.3 µM and 73.7 µM and 78.4 µM | [8] 75.1 µM | [4] 34.1 µM | [5] 3.14 µM | [9] 22.8 µM | [10] 1.77 µM | [6] 0.643 µM | [7] 1.31 µM

OCC(O)CO
inactive: [1] | [2] | [3]

ClC(Cl)=C(c1ccc(Cl)cc1)c1ccc(Cl)cc1
active: [1] 79.2 µM and 79.5 µM and 80 µM
inactive: [1] | [2] | [3]

COS(=O)(=O)OC
inactive: [1] | [2] | [3]

Cc1ccccc1O
inactive: [1] | [2] | [3]

CC(C)(O)C(=O)Nc1ccc([N+](=O)[O-])c(C(F)(F)F)c1
inactive: [1]

Clc1ccc(C(Cl)(Cl)Cl)cc1
inactive: [1] | [2] | [3]

O=S(=O)(O)C(F)(F)C(F)(F)C(F)(F)C(F)(F)C(F)(F)C(F)(F)F
inactive: [1] | [2] | [3]

C1CC2OC2CC1C1CO1 (stereo not drawn)
inactive: [1] | [2] | [3]

CCCN(CCC)N=O
inactive: [1] | [2] | [3]

O=NN(c1ccccc1)c1ccccc1
inactive: [1] | [2] | [3]

c1ccc(-c2ccccc2)cc1
inactive: [1] | [2] | [3]

CN(C)CCO
inactive: [1] | [2] | [3]

ClC1=C(Cl)[C@]2(Cl)[C@@H]3[C@@H]4C[C@@H]([C@H]5O[C@@H]45)[C@@H]3[C@@]1(Cl)C2(Cl)Cl
inactive: [1] | [2] | [3]

CCC(C)(c1ccc(O)cc1)c1ccc(O)cc1
active: [1] 92.5 µM and 87.7 µM
inactive: [1] | [2] | [3]

CCCCCCCCOC(=O)c1ccccc1C(=O)OCCCCCCCC
inactive: [1] | [2] | [3]

Clc1ccc(C(c2ccccc2Cl)C(Cl)(Cl)Cl)cc1 (stereo not drawn)
active: [1] 59.9 µM
inactive: [1] | [2] | [3] | [8] | [4] | [5] | [10] | [6] | [7]

CN(C)c1nc(=O)n(C2CCCCC2)c(=O)n1C
inactive: [1] | [2] | [3]

Nn1cnnc1
inactive: [1] | [2] | [3]

CCCCCCOC(=O)c1ccccc1C(=O)OCCCCCC
inactive: [1] | [2] | [3]

O=S(=O)(O)C(F)(F)C(F)(F)C(F)(F)C(F)(F)F
inactive: [1] | [2] | [3]

CO/C=C(/C(=O)OC)c1ccccc1COc1cccc(C(F)(F)F)n1
inactive: [1] | [2] | [3]

O=C(N[C@H]1CN2CCC1CC2)c1cc2ccoc2cn1
inactive: [1] | [2] | [3]

CCC(C)c1cc([N+](=O)[O-])cc([N+](=O)[O-])c1O (stereo not drawn)
inactive: [1] | [2] | [3]

CCC(C)(CC)c1cc(NC(=O)c2c(OC)cccc2OC)on1
inactive: [1] | [2] | [3] | [4] | [5]

CCOCCOC(C)=O
inactive: [2] | [3] | [8] | [4] | [5] | [10]

Cc1ccccc1[N+](=O)[O-]
inactive: [1] | [2] | [3]

Cc1cccc([N+](=O)[O-])c1
inactive: [2] | [3]

CC1=C2C[C@H]3[C@@H](CC=C4C[C@@H](O)CC[C@@]43C)[C@@H]2CC[C@]12O[C@@H]1C[C@H](C)CN[C@H]1[C@H]2C
inactive: [1] | [2] | [3] | [8] | [9] | [10]

Clc1ccc(Cl)cc1
inactive: [2] | [3]

O=C(O)C(F)(F)C(F)(F)C(F)(F)C(F)(F)C(F)(F)F
inactive: [1] | [2] | [3]

C=CC(N)=O
inactive: [1] | [8] | [10]

Cc1ccc(O)c(C)c1
not listed: [9]
inactive: all other assays above

CCOP(=S)(OCC)SCSC(C)(C)C
inactive: [1] | [2] | [3]
active: [4] 37 µM

CC#Cc1cc(C)nc(Nc2ccccc2)n1
active: [5] 34.8 µM
not listed: [9]
inactive: all other assays above

CCNc1nc(NC(C)C)nc(SC)n1
inactive: [1] | [2] | [3] | [4] | [5] | [9]

Cc1ccccc1CO[C@@H]1C[C@@]2(C(C)C)CC[C@]1(C)O2
active: [4] 50 µM | [9] 50 µM
inactive: [1] | [2] | [3] | [5]

Cc1cc(-c2ccc(N)c(C)c2)ccc1N
active: [5] 2.96 µM and 10.2 µM
inactive: [1] | [2] | [3] | [4]

O=C(NC(=O)c1c(F)cccc1F)Nc1cc(Cl)c(OC(F)(F)C(F)F)c(Cl)c1
inactive: all assays above

ClC1=C(Cl)[C@]2(Cl)[C@@H]3[C@H]4C[C@H]([C@@H]5O[C@H]45)[C@@H]3[C@@]1(Cl)C2(Cl)Cl
inactive: [1] | [2] | [3]
active: [8] 7.42 µM | [4] 1.48 µM | [5] 13 µM | [10] 14.6 µM

NS(=O)(=O)C(F)(F)C(F)(F)C(F)(F)C(F)(F)C(F)(F)C(F)(F)C(F)(F)C(F)(F)F
inactive: all assays above

O=C(O)C(F)(F)C(F)(F)C(F)(F)C(F)(F)C(F)(F)C(F)(F)C(F)(F)C(F)(F)F
inactive: [2] | [3]

CCCCCCCCCC[N+](C)(C)CCCCCCCCCC
inactive: [2] | [3]

Cc1cc(O)ccc1Cl
active: [5] 21.5 µM
not listed: [9]
inactive: all other assays above

CC(C)(c1ccccc1)c1ccc(O)cc1
inactive: [2] | [3]

Oc1ccc(Cl)cc1Cl
active: [5] 22.2 µM | [6] 17 µM | [7] 24.4 µM
not listed: [1] | [9]
inactive: all other assays above

CC(c1ccc(O)cc1)(c1ccc(O)cc1)c1ccc(O)cc1
inactive: [2] | [3]

Cc1cccc(C)c1N
not listed: [9]
inactive: all other assays above

CCOC(=O)C(O)(c1ccc(Cl)cc1)c1ccc(Cl)cc1
inactive: [2] | [3]

C[C@]12CCC(=O)C=C1CC[C@@H]1[C@@H]2CC[C@@]2(C)[C@H]1CC[C@]2(C)O
active: [8] 11 µM | [4] 5.59 µM | [5] 0.807 µM
inactive: [1] | [2] | [3] | [10]

CCSC(=O)N(CC)C1CCCCC1
inactive: [2] | [3] | [8] | [5] | [10]

C[C@]12CCC(=O)C=C1CC[C@@H]1[C@@H]2CC[C@]2(C)C(=O)CC[C@@H]12
inactive: [1] | [2] | [3] | [6] | [7]
active: [4] 8.12 µM | [5] 0.535 µM

N#Cc1ccc(N(CC(N)=O)CC(F)(F)F)cc1C(F)(F)F
inactive: [2] | [3] | [4] | [5] | [6] | [7]

O=C(O)C(F)(F)C(F)(F)C(F)(F)C(F)(F)C(F)(F)C(F)(F)C(F)(F)C(F)(F)C(F)(F)F
inactive: [1] | [2] | [3]

COc1ccc(O)c(C(C)(C)C)c1
inactive: [1] | [2] | [3]

Nc1ccc(-c2ccc(N)cc2)cc1
active: [8] 79.6 µM | [4] 14.3 µM | [5] 37.4 µM | [10] 17.7 µM
not listed: [9]
inactive: all other assays above

c1cc2ccc3cccc4ccc(c1)c2c34
active: [8] 26.5 µM | [4] 15.8 µM | [5] 27.1 µM | [9] 35.9 µM | [10] 14.5 µM
inactive: [1] | [2] | [3]
